From PubChem BioAssay (NCI)
This is part of a sample that, as a whole, favours compounds with a hit. Of some 83,000 tested, about 20% had one in any assay.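 How to read the values: 0–100, growth inhibition (40 = 60% inhibited); 0, no net growth; -100 to 0, cell death (-40 = 40% of starting cells died; -100 = all dead).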 Values without a mark were called inactive. Calls of active or inactive are those of the source. Rule for the calls: active = growth percent below 10; inactive = the rest.

How the values were obtained:
Test in all cases: NCI-60 one-dose screen, 48 h (100 = growth as untreated, 0 = no growth, -100 = all killed)
Settings in all cases: 10 µM unless noted
[1] = test system: HCT-15 colon
[2] = test system: HT29 colon
[3] = test system: SNB-75 CNS
[4] = test system: SNB-19 CNS
[5] = test system: U251 CNS
[6] = test system: PC-3 prostate
[7] = test system: SK-MEL-5 melanoma
[8] = test system: UACC-62 melanoma
[9] = test system: LOX IMVI melanoma
[10] = test system: SK-MEL-28 melanoma

SMILES	growth [1]	growth [2]	growth [3]	growth [4]	growth [5]	growth [6]	growth [7]	growth [8]	growth [9]	growth [10]
CCCCn1c(=O)[nH]c(N)c(C(c2ccc(F)cc2)c2c(N)[nH]c(=O)n(CCCC)c2=O)c1=O	95.7%	66.4%	62.2%	74%	65.3%	53.9%	36.7%	55.6%	58.9%	74.7%
Cc1c(C(N)=O)sc2nc(C)n(/N=c3\scc(-c4ccccc4)n3Cc3ccccc3)c(=O)c12	14.9%	79.5%	54.8%	29.4%	7.76% (active)	1.97% (active)	7.44% (active)	27.7%	20.6%	48.2%
O=C(O)C1C[C@](O)(c2ccc(F)cc2)[C@@H](c2ccc(F)cc2)O1 (some centres undefined)	131%	120%	114%	97.5%	110%	85.9%	129%	108%	111%	129%
[2H]c1nc(Nc2ncc(F)c(-c3cc(F)c4nc(C)n(C(C)C)c4c3)n2)c([2H])c([2H])c1CN1CCN(C([2H])([2H])C([2H])([2H])[2H])CC1	39.8%	34.6%	33.9%	65.5%	42.2%	44.2%	41.8%	73.3%	39.1%	70.3%
CS(=O)(=O)c1ccc(-c2nc3cc(Cl)ccc3n2CC(=O)NO)cc1	102%	95.6%	73.7%	96.4%	93.1%	95.7%	103%	92.6%	97.9%	100%
CN1C(=O)CCC(N2C(=O)c3cccc(NCCOCCOCCNC(=O)c4cc5c(o4)C(=O)c4ccccc4C5=O)c3C2=O)C1=O (centres undefined)	-79% (active)	0.328% (active)	-98.2% (active)	1.34% (active)	-5.25% (active)	7.64% (active)	-97% (active)	-91% (active)	-53.6% (active)	-19.9% (active)
N#C/C(=C\c1ccc(Br)cc1)n1nnc2ccccc21	2.5% (active)	3.79% (active)	24.8%	29%	-35.7% (active)	12.7%	6.25% (active)	14%	-75% (active)	6.49% (active)
CCn1c(Sc2nnc(NC(=O)CSC(=S)N3CCCCC3)s2)nc2c1c(=O)n(C)c(=O)n2C	49%	41.3%	88.7%	87.5%	96.2%	79.2%	85.4%	60.8%	81.5%	78.1%
O=C(CCCCCCCn1cc(-c2cccnc2)nn1)Nc1ccccc1-c1ccccc1	24.1%	39%	92.3%	48.2%	31.1%	49.3%	30.5%	60.6%	57.3%	71%
O=C1NCC(=O)N(Cc2ccco2)[C@H]1Cc1ccccc1	98.4%	103%	94.5%	94.5%	88.6%	91%	102%	96.6%	95.6%	107%
COc1cc2c(cc1OC)-c1ccc3cc4c(cc3c1N(CCN(C)C)C2)OCO4	56.7%	-45.8% (active)	-5.56% (active)	8.26% (active)	-42.9% (active)	0.178% (active)	-10.9% (active)	3.42% (active)	-83.2% (active)	43.7%
O=C1C2=C(CCN(Cc3ccccc3)C2)N2CCN=C2N1Cc1ccc(C(F)(F)F)cc1	13%	31%	38.1%	27.7%	21.8%	20.3%	14.2%	18.4%	29.2%	47.1%
Clc1ccc(-c2cn(-c3ccccc3)c(-c3ccccc3)n2)cc1	79.4%	85.3%	87.7%	79.1%	78.2%	59.4%	85.9%	92.2%		93.8%
